# Most compounds without a hit are left out; they make up all but 1.5% or so of the library.
# Nrf2 ARE act = activators of Nrf2 (ARE) signaling; AREc32 ARE-luciferase reporter (MCF7-derived line), luminescence, 24 h; Potency, µM (titrated, usually from 46.1 µM), for the others: top-dose activation, hits mostly activators; actives 0.31% (n = 410,000); AID 624171; further: potency means the concentration at half of the fitted maximal effect; % of control where 0% means no effect; nearly all actives have a fitted effect of over 65% in size
#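 Nrf2 activation is followed as ARE-luciferase induction in the AREc32 line after one day of compound treatment; luminescence is read with Steady-Glo.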
# uPA generation = inhibitors of cell surface uPA generation | cell surface uPA generation assay, qHTS | Potency, µM (series often up to 38.3 µM), for the others: top-dose activity change, negative = inhibition, actives largely listed as inhibitors | actives 0.31% (n = 330,000) | AID 540303; active means well fitted inhibition curve with a large enough effect; inconclusive means small, poorly fitted or top-dose-only effect; inactive means no such curve, though single readings can be large or run the other way; tested in mouse RAW 264.7 cells; further: potency means the concentration at half of the fitted maximal effect; on the % scale 0 is the no-effect control and ±100 the full control effect; nearly all actives have a fitted effect of over 55% in size
# IL-2 act = activates IL-2 in a cell-based reporter assay; IL-2 activation reporter assay, cell-based qHTS; stimulated with anti-CD3/CD4/CD28 beads; in transgenic mouse T cells; actives 0.065% (n = 360,000); activation, % (series mostly up to about 46 µM); AID 652025; in the data active means activation above about 50%; inconclusive means mostly about 30% to 49%; further: 0% is about no effect
#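 Unstimulated transgenic mouse T cells preincubated 60 min with compound, then stimulated with anti-CD3/anti-CD4-coated beads plus anti-CD28 for 18 h at 37 degrees C. IL-2 response read as EGFP and DsRed fluorescence by plate cytometry.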
# a7 integrin act = activates integrin-mediated alleviation for muscular dystrophy; Potency, µM (doses to about 38.3 µM), without a hit: at the top dose activation, usual class: activators; alpha7betagal myoblasts, beta-gal FDG fluorescence, 48 h; actives 0.064% (n = 350,000);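 further: potency means the concentration at half of the fitted maximal effect; 100% = response of the positive control SU9516; nearly all actives have a fitted effect of over 60% in size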
#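 alpha7betagal+/- myoblasts (passage 13, 250/well) treated 48 h at 37C with compounds at 1:260 dilution of DMSO stock. Lysed, then beta-galactosidase activity read as FDG fluorescence (ex 480/em 540) after 30 min, with pre-read for autofluorescence.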
# ALOX12 inh = blocks human arachidonate 12S-lipoxygenase. P18054. purified 12hLO, xylenol orange hydroperoxide absorbance. Potency, µM (highest dose often 108 µM), without a hit: top-dose activity change, negative = inhibition, most hits filed as inhibitors. actives 1.1% (n = 580,000). AID 1671190; further: potency means the concentration at half of the fitted maximal effect; on the % scale 0 is the no-effect control and ±100 the full control effect
# Target sequence (P18054 whole entry, looked up): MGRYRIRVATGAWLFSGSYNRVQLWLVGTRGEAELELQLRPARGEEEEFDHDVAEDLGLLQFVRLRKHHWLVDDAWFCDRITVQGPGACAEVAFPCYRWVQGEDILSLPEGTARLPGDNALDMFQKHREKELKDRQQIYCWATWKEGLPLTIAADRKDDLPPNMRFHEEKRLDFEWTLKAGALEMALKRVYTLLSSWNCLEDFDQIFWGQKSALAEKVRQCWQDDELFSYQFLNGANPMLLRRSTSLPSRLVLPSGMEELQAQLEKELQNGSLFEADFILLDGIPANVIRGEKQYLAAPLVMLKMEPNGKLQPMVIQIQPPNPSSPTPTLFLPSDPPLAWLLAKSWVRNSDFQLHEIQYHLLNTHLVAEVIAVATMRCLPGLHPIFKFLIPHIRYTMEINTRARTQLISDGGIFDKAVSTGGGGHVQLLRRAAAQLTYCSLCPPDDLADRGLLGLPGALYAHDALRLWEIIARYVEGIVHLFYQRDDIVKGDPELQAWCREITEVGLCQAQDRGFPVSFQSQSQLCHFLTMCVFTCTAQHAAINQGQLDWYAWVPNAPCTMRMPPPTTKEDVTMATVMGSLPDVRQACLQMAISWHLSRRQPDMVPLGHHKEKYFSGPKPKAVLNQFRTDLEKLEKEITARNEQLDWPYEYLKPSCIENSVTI
#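 Hydroperoxide product was detected by ferrous iron/xylenol orange as the 573 to 405 nm absorbance ratio. Arachidonic acid at 40 uM (final) was turned over for 30 min at room temperature by 150 nM human 12hLO, pH 7.0 Hepes buffer, after 15 min compound preincubation.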
# Starred values were filed as active, the others as inactive; ? = inconclusive; · = not tested or not shown. Unless noted, the call rests on the fitted dose curve; in most records, active means well fitted curve in the direction sought with a large enough effect; inconclusive means small, poorly fitted or top-dose-only effect, or another doubt; inactive means no such curve, though single readings can be large; an effect the other way counts as inactive or inconclusive.
SMILES,Nrf2 ARE act,uPA generation,IL-2 act,a7 integrin act,ALOX12 inh
Cc1cc2nc(-c3cccc(Br)c3)c(Cc3ccccc3)n2c(C)c1Br,11µM*,·,2,·,?
N#C/C(=C/C=C/c1ccccc1)C(=O)Nc1ccccc1Oc1ccccc1,·,·,·,·,1%
CC(Nc1ccc(N2CCOCC2)cc1)c1nc2scc(-c3cccs3)c2c(=O)[nH]1 (configuration not stated),·,·,·,·,35µM*
O=c1cc(-c2ccco2)oc2c1ccc1ccccc12,?,-5%,0,-16%,-4%
Cc1nc2ccc(S(=O)(=O)CCC(=O)Nc3ccc(F)cc3C)cc2s1,0%,·,·,·,22µM*
CS(=O)(=O)N(CC(=O)N1CCN(c2ccccc2)CC1)c1cccc(Br)c1,0%,-7%,-1,-24%,28µM*
CCN(C1CC1)S(=O)(=O)c1cccc2cc(C)cnc12,·,·,·,·,-25%
COc1ccc(C(=O)NCc2c(C)nn(Cc3ccccc3)c2C)cc1S(=O)(=O)N1CCOCC1,-1%,10µM*,0,1%,6%
COc1ccccc1/C=C/C(=O)NC(=S)NCC1CCCO1 (configuration not stated),11%,-4%,-4,-39%,40µM*
O=C(CCCc1c[nH]c2ccccc12)NCCNC(=O)c1ccco1,·,·,·,·,-21%
CN1CCc2nc(SCc3ccc(Cl)cc3)c(C#N)c(-c3cccs3)c2C1,0%,·,0,-1%,20µM*
O=C(NC(=C(Cl)Cl)S(=O)(=O)c1ccc(Cl)cc1)c1ccccc1,?,8.9µM*,-2,-12%,-11%
COc1cc(C(=O)NC(=S)NNC(=O)c2cnccn2)cc(OC)c1OC,1%,10µM*,0,-7%,?
O=C(/C=C/c1ccc([N+](=O)[O-])s1)N1CCCCC1,?,-14%,0,-64%,-25%
C=C1CCN(C(CC(C)C)C(=O)OC)S(=O)(=O)c2ccccc21 (configuration not stated),0%,-15%,0,15%,0%
CC(=O)Oc1cc(C(=O)OCC(=O)NC23CC4CC(CC(C4)C2)C3)cc(OC(C)=O)c1OC(C)=O,0%,10µM*,1,-9%,?
COCC(=O)OCC(=O)N1N=C(c2ccc(Cl)cc2)CC1c1ccco1 (configuration not stated),3%,0%,-2,7%,-24%
CCN1C(=S)N[C@@H](c2cccc(F)c2)C(C(=O)OC)=C1C,0%,4%,0,-17%,?
CC(=NN=C(C)c1ccc(O)cc1)c1ccc(O)cc1,3%,-7%,1,-24%,-7%
CCn1c(CN(C)C)nnc1C1CCN(C(=O)c2ccn(C(F)F)n2)CC1,·,·,·,·,0%
CCCn1ccc2sc(C)c(C(=O)O)c2c1=O,·,·,·,·,-8%
O=C(O)CCCN1C(=O)/C(=C\c2ccccc2OCc2ccccc2)SC1=S,7%,-1%,1,4%,?
COc1ccc2ccccc2c1C1CC(=O)N2CN(C3CCCCC3)CSC2=C1C#N (configuration not stated),0%,-13%,-2,-1%,18µM*
COc1ccc(-c2cc(C(=O)Nc3ccc(C)c(C)c3)no2)cc1,0%,-13%,1,-14%,20%
O=C(Cc1ccc(Cl)cc1)N1CCC2(CC1)NC(=O)N(c1ccc(F)cc1)N2,·,·,·,·,2.5µM*
SMILES,Nrf2 ARE act,uPA generation,IL-2 act,a7 integrin act,ALOX12 inh
CCN(CC)C(=O)Cn1c(=O)c2ccccc2n2c(=S)sc(-c3cccc(C)c3)c12,0%,-6%,94*,34%,?
CN1C(=O)CCC2(CNC(=O)CCc3nc4ccccc4[nH]3)CCC=C12 (configuration not stated),·,·,·,·,23%
S=C(Nc1ccc(Cl)cc1Cl)Nc1ccccc1Oc1ccccc1,4%,-5%,0,-14%,·
Cc1cccc(NC(=S)NC(=O)c2ccco2)c1C,9%,-1%,0,-5%,346%
O=C(Nc1ccccc1)c1nnsc1S(=O)c1ccc(Cl)cc1 (configuration not stated),-4%,-11%,-1,-66%,14µM*
C[C@H](CO)N1C[C@H](C)[C@@H](CN(C)S(=O)(=O)c2ccc(F)cc2)Oc2ncc(Br)cc2C1=O,·,·,·,·,-22%
Cc1ccc(CCN2CCC3(Cc4ccccc4CNC3=O)C2)cc1 (configuration not stated),·,·,·,·,13µM*
N#CC1=C2SCN(Cc3ccccc3)CN2C(=O)CC1c1cccs1 (configuration not stated),1%,-5%,-1,-15%,?
Cc1c(C(=O)NCc2ccco2)oc2ccc(Br)cc12,?,-12%,-4,7%,?

# Source: PubChem BioAssay (National Center for Advancing Translational Sciences (NCATS))
